± gives the standard deviation of the averaged measurements. The full ranking holds about 25,000 sequences; the median of “ln(normalized median fluorescence intensity)” is about 8.6, and the highest 2% start at about 10. The list comes from a sample in which the highest values are over-represented; it also holds similar and randomly drawn sequences.
test system: PfAP2-EXP AP2 domain (GST-tagged); assay: gcPBM binding intensity (ln(normalized median fluorescence intensity)); higher = stronger DNA binding
Method in brief: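 Each value is the highest Masliner-normalised natural-log median intensity across replicate spots of either orientation of a probe. The probes were primer-extended double-stranded 36-bp intergenic genomic sequences on an Agilent 4 × 180k array, alongside negative controls, exposed for 1 h to GST-tagged P. falciparum DNA-binding domains expressed in E. coli. Bound protein was picked up with Alexa488 anti-GST antibody and scanned at 488 nm.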

| Sequence | gcPBM binding intensity (ln) |
| --- | --- |
| TATTATGTTATATATTGTACATGTTTATTGAAACAA [XGTACX_site5605] | 8.66 ± 0.21 |
| TATAATATATATTTGTGTCCACAACATTTTTAATAT [XGTACX_site2089] | 8.56 ± 0.28 |
| ATATGTTTTTTTTTTTTTTTTTAATTTGTCATAAAT [CACACA_negctrl_site1208] | 8.35 ± 0.49 |
| ATATATATATATATATGTACATAAACATATATATAT [XGTACX_site1064] | 10.2 ± 0.21 |
| AAAAAAAAGAAACACACACACATACACATAAATATA [CACACA_site3807] | 8.79 ± 0.47 |
| TACTATTTAAAATATGAACACACATTATTTGTTTTA [CACACA_site8870] | 8.13 ± 0.3 |
| GTTACATACATATACACACACATATATATATATATA [CACACA_site901] | 9.99 ± 0.35 |
| GTATTTTTTTTAATATGTACATATAAAATATTTTAT [XGTACX_site8329] | 8.96 ± 0.31 |
| TGTTATATGTTCAAATGTACAAATCATATACATGTT [XGTACX_site3192] | 8.45 ± 0.38 |
| AAAAAAAAAAAAAAATGTACATATAAATAAATATAT [XGTACX_site7248] | 8.51 ± 0.42 |
| TATATATATATATGTACACACATATATACCTTTCAT [CACACA_site2679] | 10.1 ± 0.27 |
| TAAATACATAAATACACACACATATATATATATATA [CACACA_site5549] | 10.2 ± 0.35 |
| ATATATATATATATAACACACGTGTATTTATCTGTA [CACACA_site5922] | 9.99 ± 0.34 |
| TTTTTATTTGGTTGTGTACACATATATATATATATA [CACACA_site5844] | 10.2 ± 0.3 |
| AAAAATAAAATATATACACACATATATATATATATA [CACACA_site2943] | 10.2 ± 0.64 |
| TTTTTTTTTTGATGTTGTACATATATATTATATATA [XGTACX_site6377] | 8.55 ± 0.41 |
| AAATTTTAATTAGGAACACACATATATATATATATA [CACACA_site5673] | 10.2 ± 0.24 |
| TATATACTTTATAAATGTACATATAATGTATTATTT [XGTACX_site7313] | 8.34 ± 0.42 |
| CACTAAACATATACACGTACATGCAACGGATTTTTT [XGTACX_site461] | 8.74 ± 0.3 |
| TATATATATATACATACATGCATATATATATATATA [TGCATGCA_site513] | 10.2 ± 0.54 |
| TTTCAAAAATGAGTTACACACACACGGATATAAATA [CACACA_site7116] | 8.88 ± 0.56 |
| ATTCTACACCCACATACACACATATATATATATATA [CACACA_site3426] | 10.2 ± 0.26 |

| Sequence | gcPBM binding intensity (ln) |
| --- | --- |
| TTTTATTTTTTATTTGCACACAATATGTAAAAAAAT [CACACA_site2927] | 8.71 ± 0.16 |
| AAATAAAATACATATAAACACACATATAAACCAACA [CACACA_site8789] | 8.88 ± 0.61 |
| ATATTCAATATATTATGTACACATATATGAGGATAT [XGTACX_site7019] | 8.65 ± 0.41 |
| TATAATTGTCTTCACACACACATATATATATATATA [CACACA_site2743] | 10.2 ± 0.29 |
| TAAAAATCCACAAGCACACAAATGTACATATATATA [CACACA_site2462] | 8.71 ± 0.24 |
| TTATTCTAAAAATATACACACAACAACAAACAAACA [CACACA_site1543] | 9.04 ± 0.39 |
| TATTTTATATTTCATTTGTTATTTTTCTTGGTTCTA [CACACA_negctrl_site33] | 8.63 ± 0.57 |
| TTAGGCAAGGCGGGGGGTACGTTTTTATATAATTAT [XGTACX_site8029] | 10.7 ± 0.18 |
| GTACACATATAGTAATAATTTTATTATATTTTTTTG [CACACA_negctrl_site843] | 8.46 ± 0.3 |
| ACCTGTAAAAATGTTTATATATATATATATATATAT [CACACA_negctrl_site1500] | 10.3 ± 0.37 |
| AAAAAAATTTTAAAATGTACAAATTTTAATATATAT [XGTACX_site7628] | 8.55 ± 0.26 |
| CACAAATATATACATACACACATATATACACATATA [CACACA_site8024] | 8.47 ± 0.34 |
| AATATATATATACATACATGCATACATATATATATA [TGCATGCA_site784] | 9.8 ± 0.14 |
| AAAAAATGATAATATACACACTTATGGGAGAGCGCA [CACACA_site5398] | 8.275 ± 0.078 |
| AAAAATAAAAAAAGCACACACATATATATATATATA [CACACA_site1885] | 10.2 ± 0.28 |
| TTGTTAATATATATATGTACTTATTTATTTATTTAT [XGTACX_site2274] | 8.51 ± 0.35 |
| GCCATAAAAATATATACACACATAAAAAAAAATTAT [CACACA_site1176] | 8.36 ± 0.53 |
| TATCATTTTGTATATAGTACATATATAAAATCGTTA [XGTACX_site3875] | 8.35 ± 0.29 |
| TACATTTTTATTTTTACACACATATATATATATATA [CACACA_site1021] | 10.1 ± 0.31 |
| TATATTTATAGACACACACACAAAAAAAAAAAAAAA [CACACA_site6818] | 8.37 ± 0.31 |
| AATCCACAAAGACACACACACACATATATATATATA [CACACA_site1269] | 10.2 ± 0.35 |
| TGTTGTTACAGATATACACACATATATATATTATAT [CACACA_site5342] | 8.55 ± 0.41 |

| Sequence | gcPBM binding intensity (ln) |
| --- | --- |
| TAAAAATATTTTCATTGTACATATATATAAATATAT [XGTACX_site1123] | 8.4 ± 0.33 |
| CAAAAATAATAGAATACATGCAAAAATAAATGTATA [TGCATGCA_site196] | 9 ± 0.071 |
| AATTAAAAAATTATCACACATATATATATATATATA [CACACA_site5789] | 10.3 ± 0.52 |
| ATAAAATGAACCTTTTGTACATATATATATATATAT [XGTACX_site4610] | 10.1 ± 0.57 |
| ACGGAAAAAGAAAAGGTGCATATGGACACAATATAT | 9.35 ± 0.17 |
| AAAATAAAATTAGTTGCATGCAACTTAAACAGAAAT [TGCATGCA_site860] | 10.3 ± 0.35 |
| ATTTTGTTATGAAACACACACATATATATATATATA [CACACA_site3650] | 10.2 ± 0.18 |
| CATATATACGCATACACACACACACCCACACCCACA [CACACA_site1725] | 8.79 ± 0.52 |
| AAAAAAAAAAAACATACACACATACATACAGATATA [CACACA_site4681] | 8.5 ± 0.64 |
| TATTTCATATGAAGAAGTACTATTAATAATTTCCTT [XGTACX_site6587] | 8.3 ± 0.28 |
| TCGAACATTAACATAACACACATATAGATTTATATA [CACACA_site7380] | 8.29 ± 0.42 |
| TATATAATTGTCTTCACACACACATATATATATATA [CACACA_site2744] | 10 ± 0.3 |
| AGGCACTTATAATAATGTACATAAATAAAAAGAAAA [XGTACX_site6037] | 8.81 ± 0.35 |
| AAAAAAAAAAAAAAAACACACAAACATCAAATTACT [CACACA_site6950] | 8.69 ± 0.24 |
| AAAAAAAGGTAAAATTGTACATACGCACAAAAATAT [XGTACX_site2887] | 8.73 ± 0.33 |
| TATATACATAAAATTTGTACATATATATATATATAT [XGTACX_site3214] | 10.1 ± 0.51 |
| ATTATAAATTAAAATACACACATATATACCTAATAT [CACACA_site5541] | 8.47 ± 0.4 |
| TCTTACGGATTCATTGTGCACATATATATATATATA [GTGCAC_site9896] | 10.2 ± 0.45 |
| TCTTAAGGAAAAGAGTGTACAGAAATTTTTATTAAC [XGTACX_site6139] | 8.67 ± 0.48 |
| ACAAATACAAAAAAAGGTACACACATAATATATTTA [XGTACX_site5515] | 8.72 ± 0.51 |
| ACCTAATTTTTATATTGTACATAATATAATATATAT [XGTACX_site1715] | 8.66 ± 0.3 |
| TATATATATATATATGCACACATTTATACAATTTTA [CACACA_site2986] | 10.2 ± 0.3 |

| Sequence | gcPBM binding intensity (ln) |
| --- | --- |
| TTAAATATAATATTATGTACTAAATATTTTTTTATT [XGTACX_site6121] | 8.09 ± 0.37 |
| TATACACATATATAAACACACAAAAAAAAAAAAAAA [CACACA_site7041] | 8.19 ± 0.63 |
| CCTTAATATTTTTGAAGTACATATTTATTTTACAAG [XGTACX_site3049] | 8.31 ± 0.33 |
| AAAAGGAACAGACACACACACATATATAAATATGTA [CACACA_site7656] | 8.4 ± 0.59 |
| CATGTTCATCAGAACGCACACATAATGGTTTACTTA [CACACA_site898] | 8.47 ± 0.3 |
| AATGTGATAATATACACACACGCATATATATATATA [CACACA_site323] | 10.2 ± 0.2 |
| TATATAAATATAATATGTACATATAATATGTATATA [XGTACX_site8120] | 8.36 ± 0.26 |
| TTTGTAATAACATATGCATGTTCAAAAAATAAAATA [TGCATGCA_site817] | 8.4 ± 0.36 |
| ACTTTACGAATTAAGAGTACTTATTTAAGGAACACT [XGTACX_site7919] | 8.52 ± 0.37 |
| ATGAATATAATAAAGAAACACACGTATACATAATGA [CACACA_site1355] | 8.8 ± 0.54 |
| TTTTTTTTTTTTGAAGTGCATTACTTTTTTTGTATT [GTGCAC_site9811] | 8.5 ± 0.23 |
| TATATGAAGCTATAGACACACATATAAAAATATAAT [CACACA_site4850] | 8.64 ± 0.47 |
| TATATATCGCATAAAACACACAAAAAAAAAATTAAA [CACACA_site7767] | 8.35 ± 0.59 |
| CATACATACAGACACACACACATATATATATATATA [CACACA_site2920] | 10.1 ± 0.35 |
| TACTTTCAAAAGATCACACATATATATATATATATA [CACACA_site5630] | 10.39 ± 0.085 |
| TTACATATTATACGAAGTACGTACAAATACTTATAT [XGTACX_site8598] | 8.6 ± 0.26 |
| TTTTTTTTTTTTTTTTATTTATATATATATATATAT [CACACA_negctrl_site582] | 9.98 ± 0.23 |
| TAAAATATAATAAAATGTACACGCATGCAATAGAAT [XGTACX_site7434] | 9.99 ± 0.47 |
| ATGTGTATATATTATTGTACATATATATATATATAT [XGTACX_site4627] | 10.3 ± 0.2 |
| CATTATAAGAAACACACACACATATATATATATATA [CACACA_site1051] | 10.2 ± 0.47 |
| CATTATTATTTTATAACACACACATATATATTATAT [CACACA_site8405] | 8.48 ± 0.34 |
| TATAAATATACACCCACACACATATATATATATATA [CACACA_site3745] | 10.2 ± 0.4 |
